Sampled rows, rich in hits. Any-hit rate of the full collection: about 6.8%.
C diff HTS: inhibitors of Clostridium difficile growth; growth activity, negative = inhibition, % at 16 µg/mL (by protocol); Clostridium difficile clinical isolate growth, OD600, 24 h; stronger effect = lower value; 86,000 compounds, 0.25% hits;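 active means mean growth activity at or below -80% and every replicate also at or below -80%; inconclusive means mean at or below -80% but some replicate above -80%; inactive means mean growth activity above -80%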;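 further: 0% = DMSO wells and -100% = levofloxacin 16 µg/mL wells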
T cruzi growth-1: blocks T. cruzi growth in NIH3T3 culture | T. cruzi beta-gal in NIH3T3, GalScreen luminescence, 90 h | inhibition, % at 8.34 µM | 77,000 compounds, 5.9% hits;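 active means mean inhibition above about 93%, with at least 55% of replicates each passing it, limit read from the data, passing the limit was not always enough; inconclusive means only one of those two conditions holds; inactive means neither condition holds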
Pf Dd2 inh: P. falciparum Dd2 growth inhibition | 94,000 compounds, 2.3% hits | SYBR Green, 72 h; stronger effect = lower value | activity change, % at 10 µM; in the data active means activity change below about -80%; inconclusive means no clear call, values can overlap the other calls
T cruzi growth-2: inhibitors of T. cruzi proliferation. shares compounds with T cruzi growth-1. T. cruzi beta-gal in NIH3T3, GalScreen luminescence, 90 h. inhibition, % at 8.35 µM. AID 651739. 5,600 compounds, 72% hits;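 active means mean replicate inhibition above about 95% and at least 55% of replicates individually reaching it, limit read from the data; inconclusive means only one of the two criteria is met; inactive means neither criterion is met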
T cruzi growth-3: Trypanosoma cruzi proliferation inhibition | shares compounds with T cruzi growth-1 | T. cruzi beta-gal in NIH3T3, GalScreen luminescence, 90 h | inhibition, % at 2.09 µM | 5,600 compounds, 21% hits | AID 651740;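 active means mean inhibition above about 95%, with at least 55% of replicates also reaching it, limit read from the data; inconclusive means meets just one of the two conditions; inactive means meets neither condition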;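 further: plate controls were neutral control median for no effect and positive control median for full effect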
NIH3T3 tox: NIH/3T3 (mouse) viability loss; cytotoxicity (signal decrease), % at 8.35 µM; NIH/3T3 viability, CellTiter-Glo ATP luminescence, 90 h; AID 651742; shares compounds with T cruzi growth-1; 5,600 compounds, 14% hits;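 active means mean signal decrease across replicates above about 35% based on untreated-well scatter, with enough replicates individually passing, limit read from the data; inconclusive means no rule stated though some were filed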;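 further: 0% = median of neutral control wells and 100% = median of positive control wells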
3T3 cytotox 2: kills mouse NIH/3T3 fibroblasts | shares compounds with T cruzi growth-1 | NIH/3T3 viability, CellTiter-Glo ATP luminescence, 90 h | inhibition, % at 24.9 µM | 5,600 compounds, 56% hits;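 active means mean loss of cell viability signal at or above a set limit, and enough replicates individually reaching it; inconclusive means meets only the mean limit or only the replicate share; inactive means meets neither condition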;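 further: 0% = median of neutral control wells and 100% = median of positive control wells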
Numbers without * were called inactive; ? = inconclusive; / = not tested or not shown.

SMILES	C diff HTS	T cruzi growth-1	Pf Dd2 inh	T cruzi growth-2	T cruzi growth-3	NIH3T3 tox	3T3 cytotox 2
Cc1ccc(S(=O)(=O)N(C)C[C@@H]2Oc3ccc(NS(=O)(=O)c4ccc(Cl)cc4)cc3CC(=O)N([C@H](C)CO)C[C@H]2C)cc1	5	25	-39	/	/	/	/
C[C@@H]1CN([C@H](C)CO)C(=O)c2cc(NC(=O)c3ccccc3)ccc2O[C@@H](C)CCCCO[C@H]1CN(C)C(=O)Nc1cccc2ccccc12	-4	93	-70	/	/	/	/
COc1ccc(S(=O)(=O)N2CCCCN3[C@H](C2)[C@H](c2ccc(C#CC(C)C)cc2)[C@@H]3CO)cc1	25	118*	-24	107*	105*	1	69*
CC(C)CC#Cc1cnc2c(c1)C(=O)N([C@@H](C)CO)C[C@H](C)[C@H](CN(C)C(=O)c1cnccn1)O2	7	7	8	/	/	/	/
O=C(NC1Cc2ccccc2C1)[C@H]1[C@H](CO)[C@H]2Cn3c(cccc3=O)[C@H]2N1C(=O)C1CC1	-1	55	6	/	/	/	/
C[C@@H]1CN([C@@H](C)CO)S(=O)(=O)c2ccc(C#Cc3ccccc3)cc2O[C@@H]1CN(C)S(=O)(=O)c1ccccc1F	5	123*	-60	105*	109*	34	47*
CCCN(C)C[C@@H]1OCCCC[C@H](C)Oc2ccc(NC(=O)CCCN(C)C)cc2C(=O)N([C@@H](C)CO)C[C@@H]1C	-2	?	-18	0	-28	1	-2
COc1ccc2c3c([nH]c2c1)[C@H](CO)N(Cc1cccc(F)c1)CC31CN(C(C)=O)C1	-3	/	-78	/	/	/	/
O=C(C1CCC1)N1CCCCN2[C@H](CO)[C@H](c3ccc(-c4ccncc4)cc3)[C@H]2C1	-5	101*	3	92	82	-14	-13
O=C(C[C@H]1CC[C@H]2[C@@H](COC[C@@H](O)CN2C(=O)c2ccncc2)O1)NCc1ccc(-c2ccccc2)cc1	1	-11	-9	/	/	/	/
CN(C)c1ccc2c(c1)[C@H]1C[C@H](CC(=O)N3CCCCC3)O[C@@H](CO)[C@H]1O2	1	/	7	/	/	/	/
O=C(C[C@H]1CC[C@H]2[C@@H](COC[C@H](O)CN2Cc2ccccc2)O1)NCc1ccccc1Cl	/	35	-12	/	/	/	/
COc1ccc(S(=O)(=O)Nc2ccc3c(c2)C(=O)N([C@H](C)CO)C[C@H](C)[C@@H](CN(C)C(=O)Nc2ccc(C(F)(F)F)cc2)OCCCC[C@@H](C)O3)cc1	7	108*	-66	99*	31	-8	4
C[C@@H]1CCCCO[C@H](CN(C)S(=O)(=O)c2ccccc2)[C@H](C)CN([C@@H](C)CO)C(=O)c2cc(NS(=O)(=O)c3cccs3)ccc2O1	-6	?	/	103*	46	-10	-8
C[C@@H]1CN([C@H](C)CO)S(=O)(=O)c2ccc(C#CC3CC3)cc2O[C@@H]1CN(C)Cc1cccc(F)c1	7	/	-49	/	/	/	/
OC[C@@H]1[C@H](c2ccc(C#Cc3cccnc3)cc2)[C@H]2CN(Cc3ccccc3F)CCCCN12	21	114*	-75	102*	113*	50*	104*
CO[C@@H]1CN(C)C(=O)c2ccc(NS(=O)(=O)c3cccc(F)c3)cc2OC[C@@H](C)N(Cc2cc(F)ccc2F)C[C@@H]1C	/	/	-14	/	/	/	/
O=C(Nc1ccccc1)N1CCCCN2[C@H](CO)[C@@H](c3ccc(C#CC4CC4)cc3)[C@H]2C1	19	91	-54	/	/	/	/
COc1ccc(S(=O)(=O)Nc2ccc3c(c2)C(=O)N([C@@H](C)CO)C[C@@H](C)[C@@H](CN(C)S(=O)(=O)c2ccccc2)OCCCC[C@@H](C)O3)cc1	-6	/	-60	/	/	/	/
Cc1noc(C)c1NC(=O)Nc1cccc2c1O[C@@H](CN(C)C)[C@H](C)CN([C@H](C)CO)C2=O	-2	/	13	/	/	/	/
CO[C@@H]1CN(C)C(=O)c2cc(NC(=O)Nc3ccccc3)ccc2OC[C@H](C)N(CC2CC2)C[C@H]1C	/	-56	12	/	/	/	/
C[C@@H]1CN([C@H](C)CO)C(=O)c2cc(NS(C)(=O)=O)ccc2O[C@@H](C)CCCCO[C@H]1CN(C)Cc1ccc(C(F)(F)F)cc1	10	116*	-34	107*	108*	1	98*
C[C@@H]1CCCCO[C@H](CN(C)Cc2ccc3c(c2)OCO3)[C@H](C)CN([C@@H](C)CO)C(=O)c2cc(NS(=O)(=O)c3ccc(F)cc3)ccc2O1	/	85	-65	/	/	/	/
O=C(CN1CCOCC1)N1CC2(C1)[C@@H](c1ccccc1)[C@H](CO)N2Cc1cccc(F)c1	4	/	-24	/	/	/	/
CN(C)C(=O)C[C@H]1C[C@@H]2c3cc(NS(=O)(=O)c4ccc(F)cc4)ccc3O[C@@H]2[C@H](CO)O1	3	35	26	/	/	/	/
SMILES	C diff HTS	T cruzi growth-1	Pf Dd2 inh	T cruzi growth-2	T cruzi growth-3	NIH3T3 tox	3T3 cytotox 2
CN(C)C(=O)c1cccc(-c2ccc([C@@H]3[C@@H](CO)N4CCCCN(C(=O)C5CCC5)C[C@@H]34)cc2)c1	-7	44	4	/	/	/	/
O=C(C[C@@H]1CC[C@@H]2[C@H](COC[C@@H](O)CN2Cc2ccc(Oc3ccccc3)cc2)O1)Nc1nccs1	-4	108*	-32	102*	49	13	8
C[C@H](CO)N1C[C@H](C)[C@H](CN(C)S(C)(=O)=O)Oc2ncc(C#Cc3cccc(F)c3)cc2C1=O	-5	/	-3	/	/	/	/
CO[C@@H]1CN(C)C(=O)c2cc(NC(=O)C3CCOCC3)ccc2OC[C@@H](C)N(Cc2nccs2)C[C@@H]1C	/	-59	14	/	/	/	/
COc1cccc(NC(=O)N(C)C[C@H]2Oc3cc(-c4ccccc4F)ccc3S(=O)(=O)N([C@H](C)CO)C[C@H]2C)c1	7	96*	-48	110*	74	16	22
OC[C@H]1[C@H](c2ccc(C#Cc3ccccc3F)cc2)[C@@H]2CN(Cc3cncnc3)CCCCN12	-2	113*	-52	99*	62	?	106*
C[C@@H](NC(=O)C[C@H]1CC[C@@H](NC(=O)Nc2ccc3c(c2)OCO3)[C@H](CO)O1)c1ccccc1	/	-8	18	/	/	/	/
O=C(C1CCC1)N1CCCCN2[C@@H](CO)[C@@H](c3ccc(-c4ccncc4)cc3)[C@@H]2C1	-6	109*	7	105*	86	20	51*
O=C(C[C@@H]1C=C[C@H](NC(=O)C2CCOCC2)[C@@H](CO)O1)Nc1ccccc1	-2	/	1	/	/	/	/
C[C@@H]1CN([C@H](C)CO)C(=O)c2cc(-c3ccc(F)cc3)cnc2O[C@H]1CN(C)C(=O)c1ccncc1	/	12	-4	/	/	/	/
CCNC(=O)[C@@H]1[C@@H](CO)[C@@H]2Cn3c(ccc(-c4ccccc4)c3=O)[C@@H]2N1Cc1ccc2c(c1)OCO2	-1	102*	3	101*	0	-31	22

Bioassay records (PubChem)
